Unmarked numbers belong to inactive results. Inconclusive results are not listed. Entries that show only a call come without a potency. Calls of active or inactive are those of the source. Unless noted, calls come from the whole dose curve; as a rule, active = well fitted curve in the direction sought with a large enough effect; inconclusive = small, poorly fitted or top-dose-only effect, or another doubt; inactive = no such curve, though single readings can be large; an effect the other way counts as inactive or inconclusive.
What was measured:
JEG-3 = assay: Primary qHTS to identify gynecologic anti-cancer compounds using libraries of approved drugs and bioactive compounds (AID 1345084); conditions: Gynecologic cancer cell panel viability, ATPlite luminescence, 48 h; series mostly up to 57.5 µM; note: nearly all actives have a fitted effect of over 55% in size; note: potency is the fitted concentration of half-maximal effect
In short: (§1)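 Five-point cytotoxicity, 48 h drug exposure at 37 C, 5% CO2, on cells seeded 16 h beforehand. ATP content read by ATPlite luminescence.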

OV90 = assay: as above; conditions: Gynecologic cancer cell panel viability, ATPlite luminescence, 48 h; series mostly up to 57.5 µM
In short: as §1

PA-1 = assay: as above; conditions: Gynecologic cancer cell panel viability, ATPlite luminescence, 48 h; series mostly up to 57.5 µM
In short: as §1

Tov-21-G = assay: as above; conditions: Gynecologic cancer cell panel viability, ATPlite luminescence, 48 h; series mostly up to 57.5 µM
In short: as §1

Tov112D = assay: as above; conditions: Gynecologic cancer cell panel viability, ATPlite luminescence, 48 h; series mostly up to 57.5 µM
In short: as §1

[1] = qHTS assay to identify inhibitors of the type 1 interferon - major histocompatibility complex class I in skeletal muscle: Counter screen cell viability and HiBit confirmation (AID 1347412); conditions: iHSKM muscle cells + IFN-b, HiBiT or CellTiter-Glo, 24 h; for activity change, negative = inhibition: at 45.9 µM (top of the series); note: potency is the fitted concentration of half-maximal effect; for all read-outs here: nearly all actives have a fitted effect of over 60% in size
In short: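 Luminescence read-out: Nano-Glo HiBiT lytic signal from C-terminally HiBiT-tagged HLA-B in CRISPR-edited human myoblasts, plus CellTiter Glo ATP as viability counter screen. IFN-beta 4.0 ng/ml; 24 hrs treatment at 37 C, 5% CO2.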

SKOV3 = assay: Primary qHTS to identify gynecologic anti-cancer compounds using libraries of approved drugs and bioactive compounds (AID 1345084); conditions: Gynecologic cancer cell panel viability, ATPlite luminescence, 48 h; series mostly up to 57.5 µM; note: nearly all actives have a fitted effect of over 55% in size; note: potency is the fitted concentration of half-maximal effect
In short: as §1

[2] = Drug repurposing screens with cells derived from glioblastoma tumor samples (AID 1345199); conditions: GBM patient neurospheres viability, ATP luminescence, 48 h; note: nearly all actives have a fitted effect of over 40% in size
In short: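 Four patient lines of CD133+ GBM neurospheres were screened at several concentrations; hits were retested in those lines plus three slower-growing GBM lines, using 48-hour treatment and ATP-based viability.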

[3] = biological target: Nuclear receptor subfamily 1 group I member 2 (Rattus norvegicus) (UniProt Q9R1A7); assay: qHTS assay for small molecule activators of the rat pregnane X receptor (rPXR) signaling pathway (AID 651751; call rule not given here); conditions: rPXR reporter cells, luciferase (One-Glo), 24 h
[4] = qHTS assay for small molecule activators of the human pregnane X receptor (PXR) signaling pathway (AID 720659; call rule not given here)

Nuclear receptor subfamily 1 group I member 2 (Rattus norvegicus), sequence (Q9R1A7 whole entry, looked up): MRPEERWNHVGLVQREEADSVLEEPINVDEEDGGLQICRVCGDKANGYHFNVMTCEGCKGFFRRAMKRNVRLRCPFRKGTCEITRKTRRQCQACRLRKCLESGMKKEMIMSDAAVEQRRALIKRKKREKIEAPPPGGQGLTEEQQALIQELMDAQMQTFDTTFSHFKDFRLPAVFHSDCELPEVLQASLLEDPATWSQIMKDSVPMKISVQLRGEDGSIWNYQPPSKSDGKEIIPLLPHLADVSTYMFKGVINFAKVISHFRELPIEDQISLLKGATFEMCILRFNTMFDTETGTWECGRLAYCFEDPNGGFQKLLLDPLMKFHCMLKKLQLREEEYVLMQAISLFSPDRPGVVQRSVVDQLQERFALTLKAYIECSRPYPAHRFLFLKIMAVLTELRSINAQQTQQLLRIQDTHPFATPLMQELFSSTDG

CN1CCC(CNc2ccc3ncc(-c4cccc(OC(F)(F)F)c4)n3n2)CC1
Potency (JEG-3): inactive | Potency (OV90): inactive | Potency (PA-1): inactive | Potency (Tov-21-G): inactive | Potency (Tov112D): inactive | Potency ([1]; HiBiT): 22.2 µM (active) | Potency ([1]; Viability): 31.3 µM (active)

COc1cc(-c2nn(C3CCC(N4CCN(C(C)=O)CC4)CC3)c3ncnc(N)c23)ccc1NC(=O)c1cc2ccccc2n1C (configuration not stated)
Potency (JEG-3): inactive | Potency (OV90): inactive | Potency (SKOV3): inactive | Potency (Tov112D): inactive

CN(C)Cc1c(C(=O)NCCOc2ccc(C(=O)NO)cc2)oc2ccccc12
Potency (JEG-3): 3.55 µM (active) | Potency (OV90): 1.58 µM (active) | Potency (PA-1): 1 µM (active) | Potency (SKOV3): 7.08 µM (active) | Potency (Tov-21-G): 7.94 µM (active) | Potency (Tov112D): 3.16 µM (active) | Potency ([1]; HiBiT): 0.787 µM (active) | activity change, negative = inhibition ([1]; Viability): -5.27%

CCOC(=O)C1=C(C)NC2=C(C(=O)CC(C)(C)C2)C1c1ccc(-c2ccccc2)cc1 (configuration not stated)
Potency (JEG-3): inactive | Potency (OV90): inactive | Potency (SKOV3): 10 µM (active) | Potency (Tov112D): 31.6 µM (active) | Potency ([1]; HiBiT): 2.49 µM (active) | activity change, negative = inhibition ([1]; Viability): -16.2%

CN(C)c1nc(Cc2ccc(NC(=O)c3ccc4ccccc4c3)cc2)nc(Cl)c1CC(=O)O
Potency (JEG-3): inactive | Potency (OV90): inactive | Potency (PA-1): inactive | Potency (Tov-21-G): inactive | Potency (Tov112D): inactive

CC(=O)SC[C@@H](C)C(=O)N1CCC[C@H]1C(=O)N[C@@H](Cc1ccccc1)C(=O)O
Potency (JEG-3): inactive | Potency (OV90): inactive | Potency (PA-1): inactive | Potency (Tov-21-G): inactive | Potency (Tov112D): inactive | activity, negative = cell killing ([2]; at 45.9 µM (top of the series), tumour line B): -6.65% | activity, negative = cell killing ([2]; at 45.9 µM (top of the series), tumour line D): 2.25% | activity, negative = cell killing ([2]; at 46.1 µM (top of the series), tumour line C): -6.2%

C[C@@H](Oc1cc(-c2cnn(C3CCNCC3)c2)cnc1N)c1c(Cl)ccc(F)c1Cl
Potency (JEG-3): 28.2 µM (active) | Potency (OV90): 25.1 µM (active) | Potency (PA-1): 14.1 µM (active) | Potency (Tov-21-G): 14.1 µM (active) | Potency (Tov112D): inactive | Potency ([1]; HiBiT): 17.6 µM (active) | Potency ([1]; Viability): 27.9 µM (active)

CC1(C)CC(=O)c2c(C(F)(F)F)nn(-c3ccc(C(N)=O)c(NC4CCC(OC(=O)CN)CC4)c3)c2C1 (configuration not stated)
Potency (JEG-3): inactive | Potency (OV90): 0.355 µM (active) | Potency (PA-1): 0.316 µM (active) | Potency (Tov-21-G): 0.355 µM (active) | Potency ([1]; HiBiT): 0.0557 µM (active)

O=C(CCCCCCNC(=O)c1cnc(N(c2ccccc2)c2ccccc2)nc1)NO
Potency (JEG-3): 15.8 µM (active) | Potency (OV90): 8.91 µM (active) | Potency (PA-1): 3.16 µM (active) | Potency (Tov112D): 28.2 µM (active)

C=CC(=O)Nc1cc2c(Nc3ccc(F)c(Cl)c3)ncnc2cc1OCCCN1CCOCC1
Potency (JEG-3): inactive | Potency (OV90): inactive | Potency (PA-1): inactive | Potency (SKOV3): 3.16 µM (active) | Potency (Tov112D): inactive | Potency ([1]; HiBiT): 15.7 µM (active) | activity change, negative = inhibition ([1]; Viability): -26.8%

CN(C)CC(C)(C)CNc1nn2c(-c3ccccc3)nnc2cc1C1CCC1
Potency (JEG-3): inactive | Potency (OV90): inactive | Potency (PA-1): inactive | Potency (Tov-21-G): inactive | Potency (Tov112D): inactive

Nc1cc(C(F)(F)F)c(-c2cc(N3CCOCC3)nc(N3CCOCC3)n2)cn1
Potency (JEG-3): 7.94 µM (active) | Potency (OV90): 10 µM (active) | Potency (PA-1): 6.31 µM (active) | Potency (Tov112D): 2.82 µM (active)

O=c1c2ccccc2nc2n1CCc1c-2[nH]c2ccccc12
Potency (JEG-3): inactive | Potency (OV90): inactive | Potency (PA-1): inactive | Potency (Tov-21-G): inactive | Potency (Tov112D): inactive

O=C(O)CCCc1c[nH]c2ccccc12
Potency (JEG-3): inactive | Potency (OV90): inactive | Potency (PA-1): inactive | Potency (SKOV3): inactive | Potency (Tov-21-G): inactive | Potency (Tov112D): inactive | max response [3]: -0.908% | outcome [4]: inactive

CN1CCN(Cc2ccc(NC(=O)Nc3ccc(Oc4cc(NC(=O)C5CC5)ncn4)cc3)cc2C(F)(F)F)CC1
Potency (JEG-3): 2.82 µM (active) | Potency (OV90): 0.631 µM (active) | Potency (PA-1): 0.794 µM (active) | Potency (Tov112D): 0.708 µM (active) | Potency ([1]; HiBiT): 0.442 µM (active) | activity change, negative = inhibition ([1]; Viability): 13.9%

Cc1ccc2nc(NC(=O)CSc3nc4c(c(=O)n3-c3ccccc3)SCC4)sc2c1
Potency (JEG-3): inactive | Potency (OV90): inactive | Potency (PA-1): inactive | Potency (Tov-21-G): inactive | Potency (Tov112D): inactive

NC(=O)c1cccc2cn(-c3ccc([C@@H]4CCCNC4)cc3)nc12
Potency (JEG-3): inactive | Potency (OV90): inactive | Potency (SKOV3): inactive | Potency (Tov-21-G): inactive

CNC(=O)c1ccccc1Nc1nc(Nc2ccc(N3CCOCC3)cc2OC)ncc1Cl
Potency (JEG-3): inactive | Potency (OV90): 1 µM (active) | Potency (PA-1): 14.1 µM (active) | Potency (SKOV3): 11.2 µM (active) | Potency (Tov-21-G): 12.6 µM (active) | Potency ([1]; HiBiT): 1.4 µM (active)

Cc1cn(-c2cc(NC(=O)c3ccc(C)c(Nc4nccc(-c5cccnc5)n4)c3)cc(C(F)(F)F)c2)cn1
Potency (JEG-3): inactive | Potency (OV90): inactive | Potency (PA-1): 12.6 µM (active) | Potency (Tov-21-G): inactive | Potency (Tov112D): inactive

Cc1cn2cc(C(=O)N(C)CCO)cc(N[C@@H]3CCOc4cccc(C)c43)c2n1
Potency (JEG-3): inactive | Potency (OV90): inactive | Potency (SKOV3): inactive | Potency (Tov-21-G): inactive | Potency (Tov112D): inactive

Nc1nccc(Oc2ccc(NC(=O)c3c[nH]cc(-c4ccc(F)cc4)c3=O)cc2F)c1Cl
Potency (JEG-3): inactive | Potency (OV90): inactive | Potency (PA-1): inactive | Potency (Tov-21-G): inactive | Potency (Tov112D): inactive | activity change, negative = inhibition ([1]; Viability): 1.85%

CC1(O)CC(c2nc(-c3ccc4ccc(-c5ccccc5)nc4c3)c3c(N)nccn23)C1 (configuration not stated)
Potency (JEG-3): inactive | Potency (OV90): inactive | Potency (PA-1): inactive | Potency (SKOV3): inactive | Potency (Tov-21-G): inactive | Potency (Tov112D): inactive | activity change, negative = inhibition ([1]; Viability): -13.8%

Reference: PubChem BioAssay (NCATS)
